Screens as filed in PubChem BioAssay.
This is one part of a sample in which hits are shown more often than they occur.
PostGolgi yeast: phenotypic screen on post-Golgi transport, primary screen; inhibition, % at 10 µM; AID 739, 2007; post-Golgi transport phenotypic cell assay; 98,000 tested, 0.9% active;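 also: yeast cells grown in 1536-well plates; yeast grown about 18 h at 30C before absorbance read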
GALR2 ag: GALR2 receptor agonists, primary screen, cell-based. 140,000 tested, 0.48% active. GALR2-expressing cells, agonist activation read-out. Galanin receptor type 2 (Homo sapiens), O43603. activation, % (concentration not given with the values); in the data active = activation above about 5%, passing the limit was not always enough;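 also: 0% = vehicle buffer wells and 100% = reference agonist at full effect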
PostGolgi ctrl: growth inhibition of yeast control strain, primary screen, counter-screen for post-Golgi transport modulator project; efflux-deficient yeast background strain, growth absorbance A615, 16 h; inhibition, % at 10 µM; 98,000 tested, 5% active
S1P2 antag: human S1P2 receptor antagonists, primary screen, cell-based; inhibition, % at 5 µM; AID 736, 2007; 97,000 tested, 0.21% active; cell-based S1P2 antagonist assay, inhibition at 5 uM; in the data active = inhibition above about 45%;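 also: CRE beta-lactamase reporter cells expressing human S1P2 stimulated with S1P; 0% = agonist at EC80 alone and 100% = agonist plus reference antagonist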
Target sequence (O95136 whole entry, looked up): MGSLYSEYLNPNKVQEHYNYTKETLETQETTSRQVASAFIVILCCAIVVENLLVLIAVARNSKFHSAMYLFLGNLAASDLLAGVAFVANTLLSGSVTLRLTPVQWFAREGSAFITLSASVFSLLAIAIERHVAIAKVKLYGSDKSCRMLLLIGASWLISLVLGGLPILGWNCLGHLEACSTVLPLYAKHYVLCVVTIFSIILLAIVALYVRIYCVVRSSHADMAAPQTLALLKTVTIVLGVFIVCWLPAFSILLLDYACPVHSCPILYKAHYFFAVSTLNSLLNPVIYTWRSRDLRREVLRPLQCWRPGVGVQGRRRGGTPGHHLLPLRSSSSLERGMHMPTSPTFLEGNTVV
GALR2 blocker: GALR2 antagonists in receptor-expressing cells, primary screen | Galanin receptor type 2 (Homo sapiens), O43603 | antagonist mode | inhibition, % at 4 µM | 140,000 tested, 0.39% active | AID 828, 2007; in the data active = inhibition above about 27%;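 also: cells stimulated with galanin 1-16 at roughly its EC80; 0% = agonist challenge control and 100% = basal control without agonist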
S1P2 agonist: S1P2 receptor agonists, primary screen, cell-based | S1P2-expressing cell line, agonist reporter read-out | activation, % at 4.5 µM | 97,000 tested, 0.46% active; in the data active = activation above about 16%;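 also: 0% = vehicle low control and 100% = maximal reference agonist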
* marks the source's active call; other numbers are inactive results. Rule as the data show it, unless noted: active = inhibition above about 30%; inactive = the rest.

`Cc1cc(C)cc(Oc2ncnc3c2ncn3Cc2c(Cl)cccc2Cl)c1` gave PostGolgi yeast -1, GALR2 ag -2, PostGolgi ctrl 34*, S1P2 antag -7, GALR2 blocker -22 and S1P2 agonist -5.
Cn1c(=O)[nH]c(=O)c2c1nc(Br)n2CCSc1ncccn1 was read as PostGolgi yeast -6, GALR2 ag 0, PostGolgi ctrl 36*, S1P2 antag -25, GALR2 blocker -4 and S1P2 agonist -5.
CCCc1cc(=O)[nH]c(SCC(=O)c2cc(C)n(C(C)COC)c2C)n1 (configuration not stated) was read as PostGolgi yeast -3, GALR2 ag 0, PostGolgi ctrl 49*, S1P2 antag 3, GALR2 blocker -11 and S1P2 agonist -4.
`Brc1ccc2ncnc(NCc3ccco3)c2c1` gave PostGolgi yeast -7, GALR2 ag -1, PostGolgi ctrl 13, S1P2 antag 29, GALR2 blocker 18 and S1P2 agonist -3.
`Cc1ccc2nc(-c3sc4nc(C)ccc4c3N)[nH]c2c1` gave GALR2 ag 1, S1P2 antag -21, GALR2 blocker 24 and S1P2 agonist -3.
Cc1ccc(-c2nc3cnccn3c2Nc2ccc3c(c2)OCO3)cc1 was read as PostGolgi yeast 5, GALR2 ag -3, PostGolgi ctrl 10, S1P2 antag -42, GALR2 blocker 4 and S1P2 agonist -1.
Cc1ccnc(NC(NC(=O)C(C)C)(C(F)(F)F)C(F)(F)F)c1 was read as GALR2 ag -2 and GALR2 blocker 8.
CCOc1ccccc1CNC(=O)c1cc2oc3ccccc3c2n1CC was read as PostGolgi yeast -7, GALR2 ag -3, PostGolgi ctrl 31*, S1P2 antag -4, GALR2 blocker 3 and S1P2 agonist -4.
For CC1(C)CC(=O)C(C(C2=C(O)CC(C)(C)CC2=O)c2cccc(O)c2)C(=O)C1 (configuration not stated) the results were PostGolgi yeast -18, GALR2 ag -2, PostGolgi ctrl -4, S1P2 antag 19, GALR2 blocker 0 and S1P2 agonist -7.
Screening Cc1ccc(NS(=O)(=O)c2cc(-c3n[nH]c(=O)c4ccccc34)ccc2C)cc1 returned GALR2 ag 1 and GALR2 blocker -20.
`CCOC(=O)C=C1CCN(c2ncc(C(F)(F)F)cc2Cl)CC1` gave PostGolgi yeast 15, GALR2 ag -3, PostGolgi ctrl 16, S1P2 antag 16, GALR2 blocker -1 and S1P2 agonist -6.
O=[N+]([O-])c1cccc(/C=C/c2nc3ccc([N+](=O)[O-])cc3[nH]2)c1 was read as PostGolgi yeast 8, GALR2 ag -2, PostGolgi ctrl 72*, S1P2 antag 22, GALR2 blocker 0 and S1P2 agonist -2.
For CC(=O)c1nn(-c2cccc(Br)c2)cc1C(=O)c1ccc(Cl)cc1 the results were GALR2 ag 7.5* and GALR2 blocker -10.
Cc1ccc(S(=O)(=O)N2CCC(=O)N(C(COCc3ccc(C(F)(F)F)cc3)Cc3ccccc3)CC2)cc1 (configuration not stated) was read as GALR2 ag -1 and GALR2 blocker -5.
Screening Cn1c(=N)c(S(=O)(=O)c2ccc(F)cc2)cc2c(=O)n3ccccc3nc21 returned PostGolgi yeast 7, GALR2 ag 1, PostGolgi ctrl 12, S1P2 antag -18, GALR2 blocker -11 and S1P2 agonist 2.
COc1ccc(CN(C#N)c2nc(SC)nc(N(C)C)n2)cc1 was read as PostGolgi yeast -9, GALR2 ag -2, PostGolgi ctrl 41*, S1P2 antag -6, GALR2 blocker 2 and S1P2 agonist -8.
Screening CCOc1ccccc1NC1c2ccccc2C(=O)N1c1ccc(C)cn1 (configuration not stated) returned PostGolgi yeast -14, GALR2 ag -1, PostGolgi ctrl 33*, S1P2 antag -161, GALR2 blocker -6 and S1P2 agonist -1.
CC(=O)Nc1ccc(NC(=O)C2CCCCC2C(=O)O)cc1 (configuration not stated) was read as GALR2 ag -1 and GALR2 blocker -3.
Screening OC(Cn1cncn1)c1ccc(Cl)cc1Cl (configuration not stated) returned PostGolgi yeast 78*, GALR2 ag -2, PostGolgi ctrl 40*, S1P2 antag 1, GALR2 blocker 2 and S1P2 agonist -3.
CCOC(=O)CC(C)(C)/C(C)=N/Nc1ccc([N+](=O)[O-])cc1[N+](=O)[O-] was read as GALR2 ag -2 and GALR2 blocker 8.
Screening C=CCc1cc(C)ccc1OCCOCCn1ccnc1 returned GALR2 ag 0 and GALR2 blocker 1.
For O=S(=O)(c1ccc(F)cc1)N1CCN(c2ncnc3c2cnn3-c2ccccc2)CC1 the results were PostGolgi yeast 5, GALR2 ag -2, PostGolgi ctrl 35*, S1P2 antag 13, GALR2 blocker 15 and S1P2 agonist -4.
Nc1ccc(Oc2ccc3nc(-c4ccccc4)c(-c4ccc([N+](=O)[O-])cc4)nc3c2)cc1 was read as PostGolgi yeast 37*, GALR2 ag -1, PostGolgi ctrl 19, S1P2 antag 2, GALR2 blocker -12 and S1P2 agonist -4.
For CC(=O)c1c(C)[nH]c(C(=O)OCc2ccccc2)c1C the results were GALR2 ag -1 and GALR2 blocker 4.
For CCOc1ccc(C(=O)CN2CCN(S(=O)(=O)c3ccc(Cl)cc3)CC2)cc1 the results were PostGolgi yeast 1, GALR2 ag 0, PostGolgi ctrl 32*, S1P2 antag 10, GALR2 blocker -6 and S1P2 agonist -8.
Screening CCc1cc(=O)oc2c(C)c(OCC(=O)N3CCCc4ccccc43)ccc12 returned PostGolgi yeast 13, GALR2 ag -3, PostGolgi ctrl 33*, S1P2 antag 6, GALR2 blocker -2 and S1P2 agonist -3.
`Cc1ccc(NC(=O)CSc2nnc(C3CCCCC3)n2N)cc1F` gave PostGolgi yeast 31*, GALR2 ag -2, PostGolgi ctrl 2, S1P2 antag 4, GALR2 blocker -7 and S1P2 agonist -6.
For Cc1ccc(C2CC(C(F)F)n3ncc(C(=O)Nc4c(C)nn(Cc5c(F)cccc5Cl)c4C)c3N2)cc1 (configuration not stated) the results were GALR2 ag -2, S1P2 antag -6, GALR2 blocker 1 and S1P2 agonist -8.
O=C(CNC(=O)c1ccc2ccccc2c1)OCC(=O)N1CCN(S(=O)(=O)c2ccc3ccccc3c2)CC1 was read as GALR2 ag -1 and GALR2 blocker 2.
For O=C1C2ON(c3ccc(Br)cc3)C(c3cccnc3)C2C(=O)N1C1CCCCC1 (configuration not stated) the results were PostGolgi yeast 102*, GALR2 ag -2, PostGolgi ctrl 85*, S1P2 antag 20, GALR2 blocker -9 and S1P2 agonist -1.
